Inconclusive results are not listed. Active and inactive are the calls of the source. Unless noted, calls come from the whole dose curve.

A short description of assay [1]: qHTS for Inhibitors of the Functional Ribonucleoprotein Complex (vRNP) of Lassa (LASV) Arenavirus: LASV Primary Screen - GLuc reporter signal (AID 1347082; calls by dose curve; tested in HEK293 reporter line; note: nearly all actives have a fitted effect of over 60% in size). For orientation: In qHTS, concentration-response curves come from the screen itself.
Assay [2] in a line: qHTS for Inhibitors of the Functional Ribonucleoprotein Complex (vRNP) of Lassa (LASV) Arenavirus: Viability assay - alamar blue signal for LASV Primary Screen (AID 1347083; calls by dose curve; tested in HEK293 reporter line; note: nearly all actives have a fitted effect of over 80% in size).
Assay [3] can be described thus: qHTS for Inhibitors of the Functional Ribonucleoprotein Complex (vRNP) of Lymphocytic Choriomeningitis Arenaviruses (LCMV): Viability assay - alamar blue signal for LCMV Primary Screen (AID 1347085; calls by dose curve; tested in HEK293 reporter line; note: nearly all actives have a fitted effect of over 80% in size).
For assay [4], the target named is Nucleoprotein (Lymphocytic choriomeningitis virus (strain Armstrong)) (UniProt P09992). As to the kind of experiment: qHTS for Inhibitors of the Functional Ribonucleoprotein Complex (vRNP) of Lymphocytic Choriomeningitis Arenaviruses (LCMV): LCMV Primary Screen - GLuc reporter signal (AID 1347086). Note: nearly all actives have a fitted effect of over 70% in size.
Potency is the fitted concentration of half-maximal effect.

Sequence of Nucleoprotein (Lymphocytic choriomeningitis virus (strain Armstrong)) (P09992 whole entry, looked up): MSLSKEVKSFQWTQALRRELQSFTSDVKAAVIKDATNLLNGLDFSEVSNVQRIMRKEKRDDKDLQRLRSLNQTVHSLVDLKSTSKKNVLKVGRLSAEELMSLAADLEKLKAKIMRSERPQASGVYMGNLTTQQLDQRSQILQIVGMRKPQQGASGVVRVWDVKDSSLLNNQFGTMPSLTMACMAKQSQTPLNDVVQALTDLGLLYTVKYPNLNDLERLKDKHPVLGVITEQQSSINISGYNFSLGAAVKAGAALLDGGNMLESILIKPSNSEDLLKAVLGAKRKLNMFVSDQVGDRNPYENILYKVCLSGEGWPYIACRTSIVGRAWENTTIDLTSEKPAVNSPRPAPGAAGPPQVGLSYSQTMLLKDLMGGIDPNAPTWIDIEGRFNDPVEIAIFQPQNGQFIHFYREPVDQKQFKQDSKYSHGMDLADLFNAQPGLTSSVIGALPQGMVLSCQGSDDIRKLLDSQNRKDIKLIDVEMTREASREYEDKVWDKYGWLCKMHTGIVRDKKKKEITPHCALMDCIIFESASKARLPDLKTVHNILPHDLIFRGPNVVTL

Turning to `O=CC(O)C1OC(=O)C(O)C1O` (stereo not given), the Potency result in assay [1], in assay [2], in assay [3] and in assay [4] was “inactive” throughout.

For `O=C(O)C=C(Br)Br`, the Potency entry in assay [1], in assay [2], in assay [3] and in assay [4] was “inactive” in each case.

`CCC(C)C(=O)OCCc1ccccc1` (stereo not given): the Potency entry in assay [1], in assay [2], in assay [3] and in assay [4] was “inactive” each time.

As to `CC1(C)O[C@H]2C[C@@H]3[C@H]4CCC5=CC(=O)C=C[C@]5(C)[C@@]4(F)[C@@H](O)C[C@]3(C)[C@]2(C(=O)CO)O1`, the Potency result in assay [1], in assay [2], in assay [3] and in assay [4] was “inactive” in each case.

For the compound `COc1ccc(-c2cc(=O)c3c(O)cc(OC4OC(COC5OC(C)C(O)C(O)C5O)C(O)C(O)C4O)cc3o2)cc1O` (stereo not given), the Potency result in assay [1], in assay [2], in assay [3] and in assay [4] was “inactive” throughout.

Turning to `CC1(C)C[C@H]2C3=CCC4[C@@]5(C)CC[C@H](O)[C@](C)(CO)C5CC[C@@]4(C)[C@]3(C)C[C@@H](O)[C@@]2(CO)[C@@H](O)[C@@H]1O` (stereo not given in full), the Potency result in assay [1], in assay [2], in assay [3] and in assay [4] was “inactive” in each case.

Turning to `O=c1cc(-c2ccc(O)c(O)c2)oc2ccccc12`, the Potency entry in assay [1], in assay [2], in assay [3] and in assay [4] was “inactive” throughout.

Turning to `C/C=C/C=C/CO`, the Potency result in assay [1], in assay [2], in assay [3] and in assay [4] was “inactive” throughout.

Consider `CC(=NNC(=S)N1CCC1)c1ccccn1`, for which the Potency is 27.3 nM (active) in assay [1], 43.2 nM (active) in assay [2], 38.5 nM (active) in assay [3] and 24.3 nM (active) in assay [4].

For the compound `COc1c2ccoc2nc2c(OC)c(OCC(OC(C)=O)C(C)(C)O)ccc12` (stereo not given), the Potency result in assay [1], in assay [2], in assay [3] and in assay [4] was “inactive” throughout.

Take `C=C1C(=O)OC2C1C(OC(=O)C(C)=CC)CC(=C)C1C(O)C3OC3(C)C21O` (stereo not given): the Potency entry in assay [1], in assay [2], in assay [3] and in assay [4] was “inactive” in each case.

As to `CC1OCCC1=O` (stereo not given), the Potency entry in assay [1], in assay [2], in assay [3] and in assay [4] was “inactive” throughout.

Consider `CC1=C(O)C(=O)CO1`, for which the Potency entry in assay [1], in assay [2], in assay [3] and in assay [4] was “inactive” throughout.

For the compound `C[C@]12CC[C@@H](O)CC1=CC(=O)C1C2CC[C@]2(C)C(=O)[C@H](O)CC12` (stereo not given in full), the Potency result in assay [1], in assay [2], in assay [3] and in assay [4] was “inactive” throughout.

In the case of `Cn1c(=O)c2nncnc2n(C)c1=O`, the Potency entry in assay [1], in assay [2], in assay [3] and in assay [4] was “inactive” each time.

For `CCCCCOC(=O)CCC`, the Potency entry in assay [1], in assay [2], in assay [3] and in assay [4] was “inactive” in each case.

Regarding `CC(C)=CCC/C(C)=C/Cc1c(O)ccc(C(=O)/C=C/c2ccc(O)cc2)c1O`, the Potency entry in assay [1], in assay [2], in assay [3] and in assay [4] was “inactive” each time.

On to `CC(C)=CCC/C(C)=C/CC/C(C)=C/CCC1(C)CCc2cc(O)ccc2O1` (stereo not given), for which the Potency entry in assay [1], in assay [2], in assay [3] and in assay [4] was “inactive” throughout.

Regarding `O=C(NCCCCNCCCNC(=O)c1ccccc1)c1ccccc1`, the Potency result in assay [1], in assay [2], in assay [3] and in assay [4] was “inactive” in each case.

For `OC[C@H]1O[C@@H](Oc2ccc(O)cc2)[C@H](O)[C@@H](O)[C@H]1O`, the Potency result in assay [1], in assay [2], in assay [3] and in assay [4] was “inactive” throughout.

With `CCCCc1ccc(O)cc1`, the Potency entry in assay [1], in assay [2], in assay [3] and in assay [4] was “inactive” throughout.

Consider `CC(C)N(CCCNC(=O)Nc1ccc(C(C)(C)C)cc1)C[C@H]1O[C@@H](n2cc(Br)c3c(N)ncnc32)[C@H](O)[C@H]1O`, for which the Potency entry in assay [1], in assay [2], in assay [3] and in assay [4] was “inactive” each time.

Consider `CC[C@H](C)/C=C(C)/C=C/C1=CC2=CC(=O)[C@]3(C)OC(=O)[C@@H](C(C)=O)[C@@H]3C2=CO1`, for which the Potency entry in assay [1], in assay [2], in assay [3] and in assay [4] was “inactive” each time.

On to `C=C1C2CC[C@]3(CCC4[C@@]5(C)CCC[C@@]4(CN(CCO)C5)[C@@H]3C2)[C@@H]1O` (stereo not given in full), for which the Potency result in assay [1], in assay [2], in assay [3] and in assay [4] was “inactive” each time.

For `S=C(NCc1ccccc1)NCc1ccccc1`, the Potency entry in assay [1], in assay [2], in assay [3] and in assay [4] was “inactive” each time.

For `O=CCCc1ccccc1`, the Potency entry in assay [1], in assay [2], in assay [3] and in assay [4] was “inactive” each time.

Consider `CC1(C)C2=CCCC(C)(C)[C@]23CC[C@H]1C3`, for which the Potency entry in assay [1], in assay [2], in assay [3] and in assay [4] was “inactive” throughout.

Take `O=C(O)Cn1ccnc1`: the Potency entry in assay [1], in assay [2], in assay [3] and in assay [4] was “inactive” in each case.

Consider `CNc1ncnc2c1ncn2[C@@H]1O[C@H](CO)C(O)[C@H]1O` (stereo not given in full), for which the Potency result in assay [1], in assay [2], in assay [3] and in assay [4] was “inactive” throughout.

In the case of `COc1cc2c(cc1OC)[C@H]1C(=O)c3ccc4c(c3O[C@H]1CO2)C[C@@H](C(C)(C)O)O4`, the Potency entry in assay [1], in assay [2], in assay [3] and in assay [4] was “inactive” throughout.

The record behind these values is PubChem BioAssay (NCATS).
